A selection: hits, their analogues and other compounds. The true share with any hit is near 3.6%.
Epigenetic reg: derepresses silenced GFP reporter in murine cells. Potency, µM (titrated, usually from 53.9 µM), hits mostly activators. murine LDR cells, GFP reporter derepression, 30 h. 280,000 tested, 0.2% active; also: nearly all actives have a fitted effect of over 60% in size
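Murine LDR cells bearing a silenced CMV-driven GFP reporter were exposed to compound for 30 h at 37 C. After PBS washes, GFP-positive cells (20-120 um objects) counted by laser-scanning microplate cytometry.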
IMPase Li inh: IMPase inhibition in cells with lithium potentiation; Potency, µM (top dose mostly 59.4 µM), actives largely listed as inhibitors; 210,000 tested, 0.35% active; CHO-M1 cells, IP1 TR-FRET (IP-One), carbachol + lithium;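 also: IP1 builds up when IMPase is blocked and the TR-FRET signal falls; nearly all actives have a fitted effect of over 50% in size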
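Readout is a homogeneous TR-FRET IP1 immunoassay (Ex 320, Em 665 and 620), where raised cytosolic IP1 lowers signal. Cells were CHO-M1 treated 30 min at 37C with test compounds plus a little lithium; AC50 values came from Hill-equation fitting.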
KDM4E inh: inhibitors of human JMJD2E histone demethylase | B2RXH2 | JMJD2E catalytic domain, FDH-coupled NADH fluorescence (FDH is formaldehyde dehydrogenase) | Potency, µM (series often up to 57.1 µM), most hits filed as inhibitors | 230,000 tested, 1.6% active; active = well fitted inhibition curve with a large enough effect, not every such curve was filed as active; inconclusive = small, poorly fitted or top-dose-only effect, or another doubt; inactive = no such curve, though single readings can be large or run the other way; also: nearly all actives have a fitted effect of over 50% in size
NPSR antagonist: neuropeptide S receptor (human) antagonism, cAMP; Potency, µM (doses to about 38.3 µM), actives largely listed as inhibitors; CHO-NPSR cells, cAMP TR-FRET, antagonist mode; 220,000 tested, 1% active; AID 1461; Q6W5P4; also: nearly all actives have a fitted effect of over 50% in size
Target sequence (Q6W5P4 whole entry, looked up): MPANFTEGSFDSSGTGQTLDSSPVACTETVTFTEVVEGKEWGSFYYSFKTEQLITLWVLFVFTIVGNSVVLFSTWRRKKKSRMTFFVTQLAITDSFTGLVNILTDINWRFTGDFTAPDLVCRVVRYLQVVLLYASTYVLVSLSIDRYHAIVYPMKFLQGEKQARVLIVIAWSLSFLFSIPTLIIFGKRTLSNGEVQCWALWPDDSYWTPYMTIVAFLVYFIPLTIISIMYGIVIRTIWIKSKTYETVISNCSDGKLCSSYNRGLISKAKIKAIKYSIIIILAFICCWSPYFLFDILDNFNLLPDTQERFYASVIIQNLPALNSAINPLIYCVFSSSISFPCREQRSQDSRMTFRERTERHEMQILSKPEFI
KAT2A inh: blocks human GCN5L2 histone acetyltransferase; Q92830; GCN5L2 HAT assay, ThioGlo1 CoA-SH fluorescence; Potency, µM (top dose mostly 58.9 µM), usual class: inhibitors; 390,000 tested, 0.21% active; AID 504327
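ThioGlo1-coupled HAT assay: 20nM GCN5L2, 70uM acetyl-CoA, 75uM H3(1-25) peptide, pH 7.5. Fluorescence read at 340/540nm at start and after 20 min at room temperature.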
Sfp PPTase inh: Sfp phosphopantetheinyl transferase inhibition. Potency, µM, most hits filed as inhibitors. AID 1490. Biochemical Sfp PPTase activity, qHTS. Q9F4F7. 310,000 tested, 3.5% active;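 also: the enzyme is Sfp with the accession as filed and its product quenches rhodamine fluorescence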
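After 15 min at room temperature with compound, 15 nM Sfp received 5 uM rhodamine-CoA plus 12.5 uM BHQ-2-ybbR (50 mM Hepes pH 7.6, 10 mM MgCl2). Rate came from the fluorescence difference over 30 min, ex 525/em 598 nm.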
Each line names hits and unclear results; the compound was inactive in the other large screens; ! = not confirmed by another sample. Unless noted, calls follow the shape of the dose curve; as a rule, active = well fitted curve in the direction sought with a large enough effect; inconclusive = small, poorly fitted or top-dose-only effect, or another doubt; inactive = no such curve, though single readings can be large; an effect the other way counts as inactive or inconclusive.

CC1CCN(C(=O)Cn2ncc3c4ccccc4n(Cc4ccc(Cl)cc4)c3c2=O)CC1	none (no result: IMPase Li inh, KDM4E inh, NPSR antagonist, Sfp PPTase inh)
O=C1Nc2ccccc2S/C1=C/NCc1ccccc1Cl	Sfp PPTase inh 56.2µM
COc1ccc(C2=NN(C(=O)c3ccncc3)C(c3ccccc3O)C2)cc1 (stereo unspecified)	Sfp PPTase inh 14µM (no result: Epigenetic reg, IMPase Li inh, KDM4E inh, NPSR antagonist)
CCNc1nc(NC(C)C)nc(N(C#N)CCOc2ccc(Cl)cc2Cl)n1	KDM4E inh inconclusive, NPSR antagonist 10µM
CC(C)C[C@@H](NC(=O)[C@@H](Cc1ccccc1)NC(=O)c1cnccn1)B(O)O	none (no result: Epigenetic reg, IMPase Li inh, KDM4E inh, NPSR antagonist)
c1ccc(-c2nnc(-c3ccccn3)nc2NC2CCCCC2)cc1	KDM4E inh inconclusive, NPSR antagonist 10µM
Cc1cc(C)cc(C(=O)Nc2ccc(N3CCCC3)cc2)c1	Sfp PPTase inh 50µM
O=C(CSc1ncccc1C(=O)O)c1ccccc1	Sfp PPTase inh inconclusive
CCC1(O)CC2CN(CCc3c([nH]c4ccccc34)[C@@](C(=O)OC)(c3cc4c(cc3OC)N(C)C3[C@]45CCN4CC=C[C@@](CC)([C@@H](OC(C)=O)[C@]3(O)C(=O)OC)[C@H]45)C2)C1 (stereo partly specified)	NPSR antagonist inconclusive (no result: Sfp PPTase inh)
CCOC(=O)/C(C#N)=C1\CC2CCC1(C)C2(C)C (stereo unspecified)	Sfp PPTase inh 39.8µM
CCN(CC)c1nc2ccccc2nc1C(=O)Nc1ccc(C(C)=O)cc1	none (no result: IMPase Li inh, KDM4E inh, NPSR antagonist, Sfp PPTase inh)
COc1ccc2nc(SCC(=O)Nc3ccc4sc(C)nc4c3)c(C#N)cc2c1	Epigenetic reg 3.5µM, IMPase Li inh inconclusive, NPSR antagonist inconclusive
CC(C)c1ccccc1NC(=O)COc1ccc2c(=O)c(Oc3ccc4ccccc4c3)coc2c1	none
Cc1noc(NS(=O)(=O)c2ccc(N/C=C\C(=O)c3ccc(Br)cc3)cc2)c1C	NPSR antagonist inconclusive, Sfp PPTase inh 70.8µM
O=C1S/C(=C\c2ccc(N3CCOCC3)o2)C(=O)N1Cc1c(F)cccc1Cl	Epigenetic reg 8.91µM, NPSR antagonist inconclusive, KAT2A inh inconclusive, Sfp PPTase inh 2.82µM
CCNc1ncc2ncc(=O)n(C3CC3)c2n1	none (no result: Epigenetic reg, KDM4E inh, NPSR antagonist)
N#Cc1cccc(-c2nc3cnc(Oc4cccc(Cl)c4)nc3n(C3CC3)c2=O)c1	none (no result: Epigenetic reg, KDM4E inh, NPSR antagonist)
COC/C=C/C1=CC2=CC(=O)C(C)(OC(=O)c3cnc4ccccc4n3)C(=O)C2=CN1CCc1ccccn1 (stereo unspecified)	none (no result: Epigenetic reg, NPSR antagonist, KAT2A inh)
COc1ccc(NC(=O)c2ccccc2F)cc1Cl	none
COc1ccc(NC(=O)/C(Cl)=C(/Cl)S(=O)Cc2ccc(Cl)cc2)cn1 (stereo unspecified)	NPSR antagonist 7.9µM, Sfp PPTase inh 11µM
Cc1noc(NS(=O)(=O)c2ccc(N/C=C\C(=O)c3cccc4ccccc34)cc2)c1C	KAT2A inh inconclusive, Sfp PPTase inh 79.4µM
Cc1ccc(-n2c(-c3ccc(Br)cc3)c[n+]3c2CCc2ccc4cccnc4c2-3)cc1	KDM4E inh inconclusive, NPSR antagonist 10µM
Nc1ccc(C(=O)N2CCCC2)cc1	none
CCCCC1=CC2=CC(=O)C(C)(OC(=O)c3cnc4ccccc4n3)C(=O)C2=CO1 (stereo unspecified)	Sfp PPTase inh 79µM!
COc1ccc(NC(=O)C(Cl)=C(Cl)Cl)cn1	none
COc1ccc([C@]23Cc4cc(C#N)ccc4C(O2)C2=C(CC4(CCCCC4)OC2=O)O3)cc1	none (no result: Epigenetic reg, IMPase Li inh, KDM4E inh, NPSR antagonist)
O=Cc1ccc(-n2cccn2)cc1	KDM4E inh 14µM
C=CCSc1ncnc2c1oc1nc3c(cc12)COC(C)(C)C3	none (no result: IMPase Li inh)
COc1ccc(NC(=O)c2c(NC(=O)CNCc3ccco3)sc3c2CCC3)cc1	Epigenetic reg 25µM
O=C(Cn1c(=O)ccc2cc(S(=O)(=O)N3CCCC3)ccc21)Nc1ccc(Cl)cc1	none (no result: IMPase Li inh, KDM4E inh, NPSR antagonist, Sfp PPTase inh)
Cc1ccc(C(=O)NC2CC3CCCC(C2)N3C(=S)NCc2ccco2)cc1 (stereo unspecified)	Sfp PPTase inh 45µM
COc1c(O)c(O)c2oc(-c3ccccc3)cc(=O)c2c1OC	KDM4E inh 31.6µM, Sfp PPTase inh 3.16µM
NC(=O)C1CCN(C2=C(Cl)C(=O)c3ccccc3C2=O)CC1	NPSR antagonist 10µM, Sfp PPTase inh 18µM
O=C(Cn1cnc2ccccc21)N/N=C/c1ccccn1	Sfp PPTase inh 79.4µM

Screening results as filed in PubChem.
